Measured values: PubChem BioAssay (NCI)
Compounds without any hit were thinned out: in the full panel of roughly 83,000, 20% have a hit.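 Cell lines were cultured in 96-well plates, exposed to a single compound concentration, and assessed for percent growth 48 hours later.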 Unmarked numbers belong to inactive results. Active and inactive are the calls of the source. Rule for the calls: active = growth percent below 10; inactive = the rest.

These molecules were tested on HL-60(TB) leukemia (assay: NCI-60 one-dose screen, 48 h (100 = growth as untreated, 0 = no growth, -100 = all killed)). Settings: 10 µM unless noted.
In the case of `O=C1/C(=C/C(Cl)=C/c2ccccc2)SC(=S)N1CCc1ccc(O)cc1`, the growth is reported as -7.15% (active). Molecule `O=c1c(O)cccn1CCCNCCCN(CCCn1cccc(O)c1=O)CCCn1cccc(O)c1=O` has a growth of 120%. `O=C(/C=C/c1ccccn1)c1ccccc1O` showed a growth of 13.1%. With `N/C(=N\OC(=O)c1ccccc1)C(Cc1ccccc1)C(=O)NOC(=O)c1ccccc1` (stereo not given) the growth was -1.14% (active). In the case of `COc1ccc(OC)c(Nc2nnc(-c3cc(OC)c(OC)c(OC)c3)o2)c1`, the growth is reported as 95.5%. With `CCc1c2c(nc3ccc(OCc4ccc(B(O)O)cc4)cc13)-c1cc3c(c(=O)n1C2)COC(=O)[C@]3(O)CC` the growth was -40.8% (active). In the case of `CC1CCC(C)(C)c2ccccc21` (stereo not given), the growth is reported as 109%. In the case of `CCN1CCN(CC(=O)Nc2nc3ccc(NCc4ccc(F)cc4)cc3s2)CC1`, the growth is reported as 96.4%. `OC(c1cc(C(F)(F)F)nc2c(C(F)(F)F)cccc12)C1CCCCN1` (stereo not given) gave a growth of 50.3%. In the case of `O=C(/C=C/C12c3ccccc3C(c3ccccc31)C1C(=O)NC(=O)C12)c1ccncc1` (stereo not given), the growth is reported as 2.98% (active). In the case of `C#CCNCCN1C(=O)c2ccc3c4c(ccc(c24)C1=O)C(=O)N(CCNCC#C)C3=O`, the growth is reported as -18.4% (active). `CN1CCN(CCOc2ccc(-c3cnc4c(-c5cccc(F)c5F)cnn4c3)cc2)CC1` was tested, and the growth was -49.9% (active). `O=C(O)CSCc1nnc2n(Cc3ccccc3)c(=O)c3c4c(sc3n12)CCCC4` was tested, and the growth was 94.9%. For `COc1ccc2c(c1)C(=O)/C(=C/c1ccc([N+](=O)[O-])s1)O2`, the growth was -10.7% (active). `Nc1nc(-c2ccccc2Br)nn1-c1nc2ccccc2s1` showed a growth of 99.3%. In the case of `CCc1cccc2c1S/C(=C/c1ccc(Cl)cc1)C2=O`, the growth is reported as 93.5%. For `C#CC(C(C)C)N(CCO)CCCC` (stereo not given), the growth was 108%. `CCN(CC)CCCC(C)Nc1c(-c2ccccc2)cnc2cc(Cl)ccc12` (stereo not given) was tested, and the growth was 56.3%. `COc1ccc(Nc2ncc(Br)c(NCCCNC(=O)c3cccs3)n2)cc1` showed a growth of 17.7%. `COc1cccc(-c2nc3sccn3c2-c2ccnc(NCCNS(=O)(=O)c3ccccc3)n2)c1` was tested, and the growth was 69.9%. `Cc1ccc(C(=O)N2C/C(=C/c3ccc(F)cc3)C(=O)/C(=C/c3ccc(F)cc3)C2)cc1` was tested, and the growth was 81.6%. `FC(F)(F)c1ccc(-c2cnc(Br)nc2NC2CCCCCC2)cc1` was tested, and the growth was 8.9% (active). In the case of `CCCCc1nc(Cl)c(C2CC(c3ccc(Cl)cc3)=NN2c2cc(Cl)cc(Cl)c2)[nH]1` (stereo not given), the growth is reported as 35.4%. `O=S(=O)(NCCNc1nccc(-c2c(-c3ccc(F)c(O)c3)nc3occn23)n1)c1ccc(Cl)cc1` showed a growth of 96.6%. `COc1cc(-c2nc(-c3nc4ccc(Cl)cc4[nH]3)cc3c2[nH]c2ccccc23)cc(OC)c1OC` showed a growth of 68.7%. For `Cc1cccc(/C=C/c2c(C(=O)/C=C/c3ccccc3)c(C)nc3ccccc23)c1`, the growth was -15.8% (active). Work on `O=[N+]([O-])c1ccc(C=C2C(Cl)=C(Cl)C(Cl)=C2Cl)cc1` yielded a growth of 34.2%. With `COc1ccc2c(c1)OC(N(C(C)=O)C(C)=O)=C(C#N)C2c1ccc(F)cc1` (stereo not given) the growth was -18.9% (active). `CC[C@@H](c1ccc2cc(OC)ccc2c1)C(C)(C)C(=O)F` was tested, and the growth was 104%. `Cn1c2c(c3ccc(Cl)c(Cl)c31)C(C#N)C(C)(C)NC2=O` (stereo not given) showed a growth of 69.3%. `CCCOC(=O)N[C@H]1CCc2cc(OC)c(OC)c(OC)c2-c2ccc(SC)c(=O)cc21` was tested, and the growth was -39.7% (active). `FCc1ncc(-c2ccc(C(F)(F)F)cc2)c(NC2CCCCCC2)n1` was tested, and the growth was -25.6% [100 µM] (active). In the case of `COc1ccc(NC(=O)c2ccc(Cl)cc2Cl)cc1`, the growth is reported as 103%. In the case of `COc1cc(NCc2cn(-c3ccc(C(=O)O)cc3)nc2-c2ccc(C(=O)O)cc2)cc(OC)c1OC`, the growth is reported as 120%. For `O=S(=O)(NCCNc1cc(-c2cn(-c3ccccc3)nc2-c2ccccc2)ccn1)c1cccc2ccccc12`, the growth was 36.4%. In the case of `CON=C1C[C@]2(C[C@@H]3C[C@@H](C/C=C(\C)C[C@@H](C)/C=C/C=C4\CO[C@@H]5[C@H](O)C(C)=C[C@@H](C(=O)O3)[C@]45O)O2)O[C@H](/C(C)=C/C(C)C)[C@H]1C`, the growth is reported as -43.6% (active). For `Cc1csc(Nc2nc(-c3cccc(Br)c3)nc(C(Cl)(Cl)Cl)n2)n1`, the growth was 9.61% (active). `CC(C)(C)OC(=O)CN1CCc2c(sc3ncnc(N4CCN(c5ccc(F)cc5)CC4)c23)C1` showed a growth of 99.5%. With `CCN=c1sc2c(n1NC(=O)c1cc3ccc1CCc1ccc(cc1)CC3)C(=O)c1ccccc1C2=O` the growth was -18.3% (active). Molecule `Cn1ncc2c(Nc3ccccc3Cl)nc(Cl)nc21` has a growth of 96.1%.
